Assay results as given in ChEMBL document CHEMBL3988442, “University of Dundee, Small-Polar-MMV Screening Library” (2021).
In all, about 53,000 compounds went through this assay and about 900 (1.7%) showed an effect of 50% or more. The full list was thinned out, with strong results kept by preference.

test system: Mycobacterium tuberculosis; assay: Cornell - Phenotypic assay to identify agents that inhibit growth of Mycobacterium tuberculosis; assay type: functional; design: scale not given: direction of the effect not stated beside the values; conditions: 10 mM as filed; unlikely as a test dose

Compound | Percent Effect
Cc1ncc(C(=O)NCCNc2ncccn2)s1 | -0.6021%
Cc1cc(C)n(C2CN(c3ncnc4[nH]ccc34)C2)n1 | -54.22%
Cc1cc(C)n(C2=NC(NCCC(C)C)c3c(sc4c3CCCC4)N2)n1 (centres undefined) | 1.366%
O=C(C[S+]([O-])Cc1csc(C2CCCC2)n1)Nc1ccccc1 (centres undefined) | 105.1%
CN(C)C(=O)C1(C)CN(Cc2cn(C)c3ccc(F)cc23)CCO1 (centres undefined) | 20.08%
Cc1nc(NCCc2ccccc2)cc(C(=O)N2CCCCC2)n1 | -12.22%
Cc1ccc2c(CC(=O)N(C)CCN(C)C)c(C)[nH]c2c1C.O=C(O)CC(O)(CC(=O)O)C(=O)O | 8.878%
CNC(=O)[C@@H]1CN(C(=O)C2CCC2)C[C@H]1c1ccnc(N2CCCC2)n1.Cl | 54.39%
O=S(=O)(NC1CCCCC12OCCO2)c1cc(Cl)cc(Cl)c1 (centres undefined) | 16.3%
CCC(O)Cn1nc(-c2ccc(C(=O)O)cc2)cc1-c1cccc(F)c1 (centres undefined) | -3.821%
Cn1cc(CN2CCCCC2c2ccc(-c3cnn(C)c3)nc2)cn1 (centres undefined) | 0.8308%
CC(=O)N1CC(C(=O)NCCc2ncc(C)s2)C1 | 6.986%
CCCN(CCO)S(=O)(=O)c1ccc2[nH]c(=O)[nH]c2c1 | 11.31%
COc1ccc2[nH]c(CNc3cc(C4CCNCC4)nc(C)n3)cc2c1 | 70.58%
CN(C)Cc1cc(C2CCCCN2S(=O)(=O)c2cccc(Cl)c2)nn1C.Cl (centres undefined) | 9.135%
Cc1cc(-c2cnc(NC3CCCC3)nc2-c2ccoc2C)on1 | 18.15%
Cc1nc(N2CCCC2)nc2c1CCN(Cc1ccco1)CC2.O=C(O)C(F)(F)F | 96.95%
CC(C)Oc1cccc(C(O)CNC(=O)Nc2cccs2)c1 (centres undefined) | 105%
Cc1noc(C)c1CN(C)Cc1csc(-c2ccc(F)cc2)n1 | 39.26%
CC(C)C(=O)NCCc1cc2nc(-c3ccncc3)ccn2n1 | -48.83%
Cc1noc(NC(=O)c2ccc(Br)o2)n1 | 16.32%
CN(C)C(=O)N1C[C@@H]2CC[C@H](C1)N(Cc1nnc(-c3ccco3)o1)C2 | -11.16%

Compound | Percent Effect
Cc1ccccc1CS(=O)(=O)c1nnc(C(C)NC(=O)OC(C)(C)C)o1 (centres undefined) | 104.2%
O=C(c1cnccn1)N1CCC(Oc2ncccc2Cl)CC1 | 13.63%
COc1cc(C2Nc3cc(Cl)ccc3C3=NCCN32)ccc1O (centres undefined) | 80.22%
CCOCCNC1(c2ccc(Cl)cc2)CCOCC1 | -7.005%
CC(C)(Oc1ccc(F)cc1)C(=O)NCc1ccco1 | 22.85%
CC(C)=CCN1CCC2(CC1)CC(=O)N(Cc1cc(F)cc(F)c1)C2 | 20.01%
Cc1cccc(NS(=O)(=O)c2cnn(C)c2)c1C#N | -1.344%
COC(=O)c1cccc(CN(C)C(C)c2ccccn2)c1 (centres undefined) | 21.51%
O=C(NCCc1csc(-c2cccnc2)n1)c1cnn2c1CCCC2 | -3.716%
COc1c(C)cc(C(C(=O)O)N(C)Cc2ccn[nH]2)cc1C (centres undefined) | 14.99%
COCCn1ccc2c(NC(=O)C(C)C)cccc21 | 18.08%
Cc1cc(-c2ccc(=O)n(CCNC(=O)C3CCCCC3)n2)c(C)o1 | 6.455%
CCCc1nnc(N2CCN(c3ccccc3OCC)CC2)o1 | 24.59%
Cc1ncc(C(=O)NCCNC(=O)c2ccccc2)s1 | -13.65%
O=C(O)[C@@H]1CN(C(=O)CCCc2ccc(F)cc2)C[C@H]1C1CC1 | -11.2%
CC(C)(C)c1csc(CCNC(=O)C(c2ccccc2)n2cnnn2)n1 (centres undefined) | 11.39%
Cc1cc(CS(=O)(=O)C(C)C(=O)N(C)c2ccccc2)on1 (centres undefined) | -17.42%
Clc1ccc(CNc2ccc(Cl)cn2)cc1 | -25.47%
CCN1CCc2cc(-c3cncn3CCNC3CCS(=O)(=O)C3)ccc21.Cl (centres undefined) | 12.29%
COCCN1CCC(CNC(=O)c2ccnc(-n3ccnc3)c2)CC1 | -23.45%
Cc1ccc(CNS(=O)(=O)CCCC#N)cc1F | 6.478%
Cc1cc2ccccc2n1CCC(=O)N1CCN(C)CC1C(N)=O (centres undefined) | 81.47%

Compound | Percent Effect
Cc1[nH]/c(=N\C(=O)c2csc(NC3CCCC3)n2)sc1C | 105%
COc1cc(C(=O)NS(=O)(=O)c2cc(Cl)sc2Cl)ccc1OC(F)F | 83.5%
OCc1csc(N2C[C@@H](CN3CCCCCC3)[C@@H](CO)C2)n1 | -1.997%
CCN(CC(C)C#N)C(=O)CNc1ccc(C(N)=O)c(C)c1 (centres undefined) | 7.465%
CNc1cc(-c2ccccc2CN)c2cc[nH]c2n1 | 23.62%
CC(NC(=O)OC(C)(C)C)c1nnc(S(=O)(=O)Cc2ccccc2Cl)o1 (centres undefined) | 105.8%
CC(C)c1ncncc1C(=O)N1CCN(Cc2ccsc2)CC1 | 5.12%
Cc1cc(C)n(-c2cncc(NCCNC(=O)C(C)C)n2)n1 | 10.14%
Cc1cc(C(=O)NCCN2CCCc3ccccc32)[nH]n1 | -6.129%
COC[C@@H]1CCC[C@]12CN(CCc1ccccc1)CCO2.O=C(O)C(F)(F)F | -4.553%
Cc1nc2c(NC(CC(C)(C)C)c3cccnc3)ncnc2o1 (centres undefined) | -7.649%
CCC(CO)(CO)NC(=O)C1CCC(=O)N(CCc2ccccc2)C1 (centres undefined) | 9.017%
CC(Nc1ncnc2c1CCNC2)c1ccc(C(C)(C)C)cc1 (centres undefined) | 24.62%
Cc1cc(C)n(CC2CN(CC(=O)NC3CCCC3)CCO2)n1 (centres undefined) | -7.412%
O=C(O)C(F)(F)F.c1cnc(N2CCC3(CC2)CN(CC2CC2)c2ccccc23)nc1 | 32.03%
CC(N)Cc1ccccc1Sc1ccc(O)cc1.CC(N)Cc1ccccc1Sc1ccc(O)cc1.O=C(O)C(=O)O (centres undefined) | 102.6%
CCc1noc(CN(Cc2cccs2)CC2CCCO2)n1 (centres undefined) | -2.113%
CC(=O)N1CCC2(C1)c1ccccc1S(=O)(=O)N2Cc1ccccc1 (centres undefined) | -2.139%
CCCC(=O)NCC(Cc1cccc(F)c1)N1CCCC1=O (centres undefined) | 2.564%
NCc1n[nH]c(=O)n1-c1cccc(Cl)c1Cl | -49.88%
